# Source: PubChem BioAssay (NCI)
# About 83,000 compounds went through this panel and 20% of them were active in at least one assay; those are over-represented in the sample as a whole.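 Single-dose data. Exposure time 48 hours. Values below 10 considered active.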 A number with no mark means an inactive call. The source made the active and inactive calls.
# Experiments:
# Test in all cases: NCI-60 one-dose screen, 48 h (100 = growth as untreated, 0 = no growth, -100 = all killed)
# Settings in all cases: 10 µM unless noted
# SK-MEL-2 melanoma = test system: SK-MEL-2 melanoma
# EKVX NSCLC = test system: EKVX NSCLC
# SN12C renal = test system: SN12C renal
# UO-31 renal = test system: UO-31 renal
# TK-10 renal = test system: TK-10 renal
# ACHN renal = test system: ACHN renal
# CAKI-1 renal = test system: CAKI-1 renal
# A498 renal = test system: A498 renal
# CCRF-CEM leukemia = test system: CCRF-CEM leukemia
# MOLT-4 leukemia = test system: MOLT-4 leukemia
Compound,growth (SK-MEL-2 melanoma),growth (EKVX NSCLC),growth (SN12C renal),growth (UO-31 renal),growth (TK-10 renal),growth (ACHN renal),growth (CAKI-1 renal),growth (A498 renal),growth (CCRF-CEM leukemia),growth (MOLT-4 leukemia)
CSc1nc2ccccc2cc1/C=C1/C=C(c2ccccc2)NC1=O,81%,84.9%,94.1%,91.9%,123%,102%,77.9%,69.9%,68.8%,36.3%
Cc1ccc(C[P+](c2ccccc2)(c2ccccc2)c2ccccc2)cc1,-4.59% (active),6.8% (active),4.76% (active),88.1%,30.5%,24.4%,44.8%,27.5%,9.9% (active),-31.4% (active)
CC(C)(Sc1cc(C(C)(C)C)c(O)c(C(C)(C)C)c1)Sc1cc(C(C)(C)C)c(OC(=O)CCCC(=O)O)c(C(C)(C)C)c1,76%,53.5%,41.4%,38%,74.2%,47%,59%,60.2%,43.5%,36.9%
COC12C=C/C(=C(/C(=O)OCc3ccncc3)C(=O)CCCCCCCCC3(OC)C=C/C(=C(/C(=O)OCc4ccncc4)C(=O)CCCCCCCC1)O3)O2,-1.63% (active),-22.1% (active),-30.6% (active),-70.9% (active),-45% (active),-64% (active),-48.6% (active),-87.6% (active),-14.8% (active),-1.82% (active)
C=CCn1c(SCC(=O)Nc2ccc(C(=O)/C=C/c3ccc(Cl)cc3)cc2)nnc1-c1ccc(Br)cc1,76.4%,101%,80.3%,67.9%,83.3%,78.3%,74.5%,74.6%,79.7%,63.1%
Cc1nc2sc(C(=O)Nc3cccc(Br)c3)c(N)c2cc1C(O)c1ccccc1 (stereo unspecified),47.2%,48.5%,22.4%,48.4%,58%,33.2%,46.4%,5.68% (active),15.7%,17.1%
CCOC(=O)c1c2c(n3cccc(F)c13)C(=O)c1ncccc1C2=O,72.4%,27.7%,25.6%,-28.5% (active),36.8%,7% (active),14.4%,24%,67.3%,69.3%
COc1ccc(C2=Nc3c(N)nc(N)nc3NC(c3cccc(Nc4ccnc5cc(C(F)(F)F)ccc45)c3)C2)cc1 (stereo unspecified),75.5%,72.3%,75.7%,70%,108%,96.4%,60.7%,84.7%,53.9%,24.3%
O=C(CSc1nnc(-c2cnccn2)n1-c1ccccc1)c1ccc(Cl)cc1,96.4%,103%,87.5%,94.2%,99.2%,99.8%,102%,93.1%,92.1%,93.4%
CC/C(=C(/c1ccc(Cl)cc1)c1ccc(OCCN2CCCCC2)cc1)c1ccc(OC)cc1,90.6%,58.5%,74.8%,66.2%,80.7%,81.2%,72.3%,118%,28.8%,25.8%
COc1cc(C2CC(c3ccc(Nc4nc(Nc5ccc(Cl)cc5)nc(Nc5ccc(Cl)cc5)n4)cc3)=NN2C(C)=O)cc(OC)c1OC (stereo unspecified),80.4%,94%,102%,84.8%,118%,96.7%,90.4%,113%,–,79%
Nc1cnc(C(=O)NNc2nc3cc(F)ccc3n3cccc23)cn1,75%,26.2%,46.6%,8.25% (active),51.3%,12.9%,29.5%,44.7%,21.4%,19%
CN(C)Cc1ccc(O)c(C(=O)O)c1,124%,101%,109%,96.4%,70.7%,101%,92.8%,104%,103%,101%
CN(C)CC1CCC(CN(C)C)C1=O (stereo unspecified),96.8%,133%,106%,85.4%,92.1%,110%,108%,103%,27.9%,64.4%
Cc1cc(=O)oc2cc(OCc3nn4c(Nc5nc6ccccc6s5)c(-c5ccccc5)nc4s3)ccc12,108%,88.4%,91.4%,83.6%,128%,100%,79.5%,91.1%,40.7%,97.5%
CCN1C(=S)N(c2ccccc2)C2NC(=S)N(/N=C/C=C/c3ccccc3OC)C21 (stereo unspecified),32.8%,48.2%,24.6%,44%,68.6%,33.3%,27.7%,1.17% (active),9.27% (active),9.49% (active)
COc1ccc2cc1Oc1ccc(cc1)C[C@H]1c3c(cc4c(c3Oc3cc5c(cc3OC)CCN(C)[C@@H]5C2)OCO4)CCN1C,69.9%,75.1%,60.3%,60.6%,44.8%,63%,70.8%,32.2%,–,31.5%
c1cnc2c(-c3nc4ccc5[nH]ncc5c4c4c3CCCC4)c[nH]c2c1,58.5%,49.5%,27.4%,43.7%,50.1%,27.1%,57%,64.2%,11.4%,5.62% (active)
COc1cc(/C=C2/C=C(c3ccccc3)N(CCc3ccc(S(N)(=O)=O)cc3)C2=O)cc(OC)c1OC,104%,105%,105%,87.8%,96.2%,103%,99.1%,86.6%,91%,83.1%
CCSc1oc(-c2ccccc2)nc1[P+](c1ccccc1)(c1ccccc1)c1ccccc1,-9.57% (active),11%,3.37% (active),-31.3% (active),24.1%,-5.44% (active),1.2% (active),-32.8% (active),11.1%,1.34% (active)
O=C(NCc1ccc(Cl)cc1Cl)C1CCC(=O)N1c1cccs1 (stereo unspecified),91.2%,91.3%,97.9%,83.1%,98.8%,95%,81.6%,85.2%,–,98.1%
N#C/C(=C\c1c(-c2ccccc2)[nH]c2ccccc12)C(N)=O,111%,83.7%,94.2%,93.4%,124%,88.8%,63.2%,73.7%,66.1%,61.6%
CCCCNC(=O)Oc1ccc(/C(=C(/C)Cc2ccc(OC)cc2)c2ccc(OCCN(CC)CC)cc2)cc1,102%,83.9%,83.8%,58.4%,79.7%,91.1%,89.9%,102%,49.3%,48.3%
Clc1ccc2c(NC3CCC(N4CCOCC4)CC3)ccnc2c1 (stereo unspecified),113%,72.6%,90.5%,75.3%,80.8%,73.8%,75.1%,75.5%,85.5%,74.4%

Compound,growth (SK-MEL-2 melanoma),growth (EKVX NSCLC),growth (SN12C renal),growth (UO-31 renal),growth (TK-10 renal),growth (ACHN renal),growth (CAKI-1 renal),growth (A498 renal),growth (CCRF-CEM leukemia),growth (MOLT-4 leukemia)
COc1ccccc1N1CCCCC1,104%,98.1%,93.9%,98.9%,95%,103%,97.8%,83.9%,108%,100%
N#CC1=C(N)Oc2c(sc3c(Br)cccc23)C1c1ccc(Cl)cc1 (stereo unspecified),-2.16% (active),34.3%,30%,34.2%,37.8%,43.6%,39.3%,16.3%,13.7%,3.26% (active)
C=C1C(=O)O[C@H]2[C@H]1CC/C(COC(=O)c1cc3ccccc3s1)=C\CC[C@@]1(C)O[C@@H]21,-67.2% (active),-81.1% (active),-43.9% (active),-94.3% (active),-91.9% (active),-91.3% (active),-72.6% (active),61.9%,-25.3% (active),-4.09% (active)
O=C(c1ccccc1)c1ccc(C2CCCCC2)cc1,110%,81.9%,90.7%,98.2%,81.5%,97.1%,82.2%,77.9%,96.2%,104%
COC(=O)/C=C1/SC(=Nc2ccc(C(F)(F)F)cc2)N(CCc2c[nH]c3ccc(O)cc23)C1=O,-33.5% (active),41.1%,-69% (active),-18.5% (active),11.7%,-46.1% (active),31.4%,-1.57% (active),-9.32% (active),-36.2% (active)
COc1ccc(/C=N/C2=C(C#N)C(c3ccccc3)c3ccc4ccccc4c3O2)cc1 (stereo unspecified),49.4%,42.9%,38%,29.6%,59.7%,35.4%,28%,19.3%,9.58% (active),19.2%
O=C1C(=O)N(Cc2ccc(-c3ccccc3)cc2)c2ccc(OC(F)(F)F)cc21,69.7%,94.3%,21.2%,45.5%,63.9%,41.7%,31.7%,84.8%,9.7% (active),30%
COc1cc(/C=C/C(=O)c2ccc(F)cc2)ccc1OCCCCOc1ccc(/C=C/C(=O)c2c(C)nc3ccccc3c2C)cc1OC,50.5%,133%,115%,86.8%,114%,95.8%,80.6%,113%,80.5%,67%
O=C(Nc1ccc(Oc2cccc(Cl)c2)c(Cl)c1)c1cccnc1,44.1%,50.9%,43.4%,44.1%,59.8%,41.7%,30.6%,-3.1% (active),17.5%,37.4%
O=C(Nc1nc(-c2ccc(Cl)cc2)nc2c1sc(=S)n2-c1ccccc1)C(F)(F)F,43.3%,55%,57%,-41.9% (active),-31.9% (active),-48.5% (active),20.2%,-8.62% (active),72.2%,82.6%
O=C(/C=C(/C=C/c1ccc2[nH]ccc2c1)OB(F)F)/C=C/c1ccc2[nH]ccc2c1,25.8%,4.65% (active),10%,2.63% (active),5.77% (active),-22.4% (active),-14.5% (active),32.5%,-19.9% (active),-4.43% (active)
Cc1ccc(-c2nc(N3CCCNCC3)c3oc(-c4ccccc4)nc3n2)cc1,-67.2% (active),38.2%,-85.1% (active),-99% (active),-95.9% (active),-98.8% (active),-71% (active),93.4%,-71% (active),-73.2% (active)
O=S(=O)(NCCNc1nccc(-c2c(-c3ccc(F)c(O)c3)nc3occn23)n1)c1ccc(Cl)cc1,42.2%,104%,80.7%,81.6%,122%,76.5%,92.7%,97.9%,–,84.1%
CC(C)=CCC[C@](C)(O)[C@H]1CC[C@]2(C)[C@@H]1CC[C@@H]1[C@@]3(C)C/C(=C/c4ccco4)C(=O)C(C)(C)[C@@H]3CC[C@]12C,109%,101%,97%,88.7%,103%,102%,90.7%,86.3%,–,104%
Cn1ccnc1C(=O)/C=C/c1ccc(C(=O)Nc2ccccc2O)cc1,78%,56.5%,12.6%,33.3%,107%,10.5%,26.8%,55.7%,-9.45% (active),17%
O=C(Nc1ccccc1O)c1ccc(CNC(=O)c2sccc2Nc2ccnc(C(F)(F)F)c2)cc1,0.0247% (active),59.2%,57.8%,27.2%,4.53% (active),49.3%,35.2%,6.31% (active),10.8%,12.1%
COc1ccc2c(c1)c(-c1nc(-c3c[nH]c4ccncc34)cs1)cn2C,-45.2% (active),-53.3% (active),-72% (active),-88% (active),43.4%,-96.7% (active),-86.3% (active),65.7%,-45.2% (active),-42.8% (active)
CCCCCCC12CCC(=O)N1CCc1cncn12 (stereo unspecified),108%,99.9%,102%,109%,92.5%,109%,109%,99.2%,95.4%,104%
COc1ccc(Nc2nnc(-c3ccc(OC)c(OC)c3)o2)cc1,90.5%,89.8%,97.8%,55.3%,114%,82.8%,89%,94.8%,86.8%,91.3%
CCOC(=O)c1ccc(NC(=O)c2nc(-c3cc(OC)c(OC)c(OC)c3)n(-c3ccc(Cl)cc3)n2)cc1,85.9%,94%,85.2%,58.8%,93.3%,94.1%,80.7%,86%,–,81.8%
CC(C)Cn1cnc2c(=O)[nH]c(N)nc21,87.9%,101%,98.9%,94.4%,88.6%,106%,95.4%,–,107%,92.4%
N#Cc1nc(-c2ccc(Cl)cc2)oc1S(=O)(=O)N1CCN(c2ccc(F)cc2)CC1,87.9%,111%,92.2%,81.3%,100%,102%,107%,–,3.82% (active),3.45% (active)
CCOC(=O)C1=C(N)Oc2c(sc3c(F)cccc23)C1c1ccc(O)cc1 (stereo unspecified),14.3%,42.4%,56%,30.1%,74%,42.3%,57.6%,43.2%,–,9.73% (active)
